# Experimental data: PubChem BioAssay (NCATS)
# Results filed as inconclusive are left out. Active and inactive are the calls of the source. Unless noted, how the calls were made is not given here.
# Legend:
# [1] = qHTS profiling of the MIPE4 collection as inhibitors of Plasmodium falciparum (3D7) proliferation (AID 743344);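 further: scaled between DMSO vehicle wells and 0.29 µM artemisinin as full inhibition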; details: P. falciparum 3D7 in erythrocytes, SYBR Green DNA fluorescence, 72 h; at 28.5 µM unless noted
# Summary of the method: (§1)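 Parasite DNA was quantified by SYBR Green I fluorescence (ex 485, em 535 nm) after overnight lysis in saponin/Triton buffer at room temperature. Cultures at 0.3% parasitemia and 2.5% hematocrit were first exposed to compound for 72 h at 37 C; signals were normalised to artemisinin (0.29 uM) and vehicle wells.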
# [2] = qHTS profiling of the MIPE4 collection as inhibitors of Plasmodium falciparum (DD2) proliferation (AID 743345); details: P. falciparum Dd2 in erythrocytes, SYBR Green DNA, 72 h; at 28.5 µM unless noted
# Summary of the method: as §1
# [3] = qHTS profiling of the MIPE4 collection as inhibitors of Plasmodium falciparum (DD2) proliferation (Rep 2) (AID 743346); details: P. falciparum Dd2 in erythrocytes, SYBR Green DNA, 72 h; at 28.5 µM unless noted
# Summary of the method: as §1
# [4] = qHTS profiling of the MIPE4 collection as inhibitors of Plasmodium falciparum (HB3) proliferation (AID 743347);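 further: plate controls were DMSO vehicle wells for no effect and artemisinin wells for full effect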; details: P. falciparum HB3 in erythrocytes, SYBR Green DNA, 72 h; at 28.5 µM unless noted
# Summary of the method: as §1
# [5] = High-throughput drug toxicity screening in the BPDCN cell line Gen2.2 (AID 1224824); details: Gen2.2 BPDCN cells; at 45.8 µM (top of the series) unless noted;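 further: cells exposed to compounds for 48 h before reading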
# Summary of the method: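 Seed 500 exponentially growing Gen2.2 cells/well; add compounds by pin tool; incubate 48 h, 37 °C, 5% CO2; add CellTiter-Glo, 15 min RT; read luminescence. % activity vs DMSO (100%) and bortezomib (0%).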
# [6] = High-throughput drug toxicity screening in the BPDCN cell line Cal-1 (AID 1224825); details: Cal-1 BPDCN cell viability, qHTS; at 45.8 µM (top of the series) unless noted
# Summary of the method: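 CellTiter-Glo luminescence after 48 h compound exposure; percent activity scaled with DMSO as 100% and bortezomib (9.2 uM final) as 0%. Cal-1 cells seeded at 500/well in RPMI, 10% FBS, no phenol red.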
# [7] = qHTS assay for measurement of the activity of small molecule inhibitors on Zika virus induced Caspase-3 activity in human iPSC derived neural progenitor cells (hNPCs) (AID 1224857; active means well fitted curve in the direction sought with a large enough effect; an effect the other way counts as inactive or inconclusive; further: nearly all actives have a fitted effect of over 65% in size; further: potency means the concentration at half of the fitted maximal effect)
# Summary of the method: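 Caspase-3/7 induction by a 6-hour ZIKV infection was quantified with a luminescent Caspase-Glo 3/7 reagent incubated 30 minutes at room temperature. Compounds were preincubated with hNPCs for 1 hour; inhibition was calculated against uninfected and infected control wells.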
# [8] = qHTS assay for measurement of the activity of small molecule inhibitors on Zika virus induced Caspase-3 activity in human astrocytoma cells (AID 1224859; active means well fitted curve in the direction sought with a large enough effect; an effect the other way counts as inactive or inconclusive;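 further: plate controls were ZIKV-infected untreated cells for no effect and uninfected cells for full effect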)
# Summary of the method: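 In SNB-19 cells plated at 250 cells/well and grown 16-20 h, compounds were applied 1 h before ZIKV (2 FFU/cell). Six hours later caspase-3/7 luminescence was recorded.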
# [9] = qHTS Screen of the MIPE 4.0 Collection Against Ewings Sarcoma (RDES) (AID 1259252; active means well fitted curve in the direction sought with a large enough effect; an effect the other way counts as inactive or inconclusive; further: potency means the concentration at half of the fitted maximal effect; nearly all actives have a fitted effect of over 35% in size)
# Summary of the method: (§2)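 Dose series incubated 48 h with cells in RPMI plus 5% FBS, glutamine and penicillin/streptomycin; cell viability then quantified via CellTiter-Glo.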
# [10] = qHTS Screen of the MIPE 4.0 Collection Against Ewings Sarcoma (TC32) (AID 1259256; active means well fitted curve in the direction sought with a large enough effect; an effect the other way counts as inactive or inconclusive; further: potency means the concentration at half of the fitted maximal effect; nearly all actives have a fitted effect of over 45% in size)
# Summary of the method: as §2
# [11] = qHTS Screen of the MIPE 4.0 Collection Against Ewings Sarcoma (EW8) (AID 1259255; active means well fitted curve in the direction sought with a large enough effect; an effect the other way counts as inactive or inconclusive; further: nearly all actives have a fitted effect of over 35% in size; further: potency means the concentration at half of the fitted maximal effect;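 on viability: 100% = DMSO-treated cells and 0% = medium-only wells without cells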)
# Summary of the method: as §2
# [12] = qHTS profiling for inhibitors of Plasmodium falciparum (HB3) proliferation (AID 743324; active means well fitted curve in the direction sought with a large enough effect; an effect the other way counts as inactive or inconclusive;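 further: 100% = DMSO vehicle wells and 0% = artemisinin-treated control wells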); details: Plasmodium falciparum HB3 blood-stage proliferation; at 28.7 µM (top of the series) unless noted
# Summary of the method: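 SYBR Green fluorescence (485 ex/535 em) of lysed cultures, incubated overnight at room temperature in the dark, quantifies parasite DNA. Infected erythrocytes at 0.3% parasitemia and 2.5% hematocrit were exposed 72 h; values normalized to DMSO and 0.29 uM artemisinin controls.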
Compound,"parasite growth, % of DMSO control [1]","parasite growth remaining, % of DMSO control (lower = more inhibition) [2]","parasite growth, % of control (lower = inhibition) [3]","growth, % of control [4]","cell viability, % of control (lower = more cytotoxic) [5]",viability (% of control) [6],Potency [7],Potency [8],Potency [9],Potency [10],Potency [11],"remaining proliferation (% of control), lower = more inhibition [12]"
CNc1nc(-c2ccc3c(N)n[nH]c3c2)cc(N2C[C@@H](C(=O)NC3CCCCC3)CC[C@@H]2C)n1,5.06%,8.54%,11.4%,4.91%,6.94%,18.1%,inactive,inactive,6.62 µM (active),6.62 µM (active),,
C[C@H]1COC2=C1C(=O)C(=O)c1c2ccc2c1CCCC2(C)C,5.99%,12.1%,15.5%,9.95%,23.4%,56.6%,inactive,inactive,20.9 µM (active),23.5 µM (active),,
COc1cc(Cl)cn2c(-c3cccc(NC4CNC4)n3)cnc12,39.6%,27.3%,33.2%,42.7%,91.4%,5.98%,inactive,inactive,26.4 µM (active),,inactive,
CO[C@@H]1C(N(C)C(=O)c2ccccc2)C[C@H]2O[C@]1(C)n1c3ccccc3c3c4c(c5c6ccccc6n2c5c31)C(=O)NC4=O (stereo not given in full),17.5%,8.87%,122%,28.7%,247%,28.3%,inactive,inactive,4.18 µM (active),3.32 µM (active),,120%
O[C@@H](COc1cccc2ncccc12)CN1CCN(C2c3ccccc3[C@@H]3[C@H](c4ccccc42)C3(F)F)CC1 (stereo not given in full),47.1%,65.6%,54.1%,63.5%,4.83%,6.33%,26.4 µM (active),inactive,20.9 µM (active),,23.5 µM (active),
C[C@H]1O[C@@H](n2cc(F)c(=O)[nH]c2=O)[C@H](O)[C@H]1O,22.6%,13.5%,7.59%,,170%,28.4%,inactive,inactive,18.7 µM (active),9.35 µM (active),,
Cc1[nH]c(C=C2C(=O)Nc3ccc(S(=O)(=O)N(C)c4cccc(Cl)c4)cc32)c(C)c1C(=O)N1CCN(C)CC1,7.33%,9.96%,14.4%,4.63%,2.96%,0.852%,inactive,inactive,26.4 µM (active),,26.4 µM (active),
